Data reported in PubChem BioAssay.
Activity calls are given as the source filed them. Cut-off read from the data, not from the text of the source, unless noted: active = inhibition above about 33%; inactive = the rest.

Molecular target: Steroidogenic factor 1 (Homo sapiens) (UniProt Q13285)
Assay: inverse agonism at SF1 nuclear receptor – cell-based, luminescence, high throughput, counter-screen for LRH-1 inverse agonist project (AID 651614; in the data active = inhibition above about 44%;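 note: cells cotransfected with StAR promoter reporter and SF1 expression vector; 0% = vehicle on cells with receptor and 100% = vehicle on cells lacking receptor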)
Conditions: cell-based SF1 luciferase reporter, at 3.6 µM, active compounds read high

Sequence of Steroidogenic factor 1 (Homo sapiens) (Q13285 whole entry, looked up): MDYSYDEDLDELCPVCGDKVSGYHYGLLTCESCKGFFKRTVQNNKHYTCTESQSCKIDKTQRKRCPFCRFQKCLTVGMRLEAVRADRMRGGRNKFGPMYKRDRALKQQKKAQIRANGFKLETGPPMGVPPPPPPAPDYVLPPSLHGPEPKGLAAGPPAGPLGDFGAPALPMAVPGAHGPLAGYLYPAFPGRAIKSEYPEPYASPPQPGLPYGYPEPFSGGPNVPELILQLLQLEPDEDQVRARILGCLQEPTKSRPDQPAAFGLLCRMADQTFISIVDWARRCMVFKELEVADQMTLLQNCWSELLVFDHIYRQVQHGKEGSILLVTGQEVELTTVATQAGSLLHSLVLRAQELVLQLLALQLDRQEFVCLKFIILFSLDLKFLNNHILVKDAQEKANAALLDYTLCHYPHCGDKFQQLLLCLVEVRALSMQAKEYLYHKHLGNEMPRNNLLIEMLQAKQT

SMILES	inhibition
O=C(NCCN1C(=O)S/C(=C\c2ccc(OC(F)F)cc2)C1=O)c1cnccn1	33.1% (inactive)
O=C(Nc1ccc2oc(-c3ccccc3F)nc2c1)c1ccc([N+](=O)[O-])o1	56% (active)
CCOc1ccc(NC(=O)COC(=O)C2COc3ccccc3O2)cc1 (stereo not drawn)	28.8% (inactive)
Cc1cc2oc(C(=O)NCc3ccncc3)c(C)c2cc1C	39.6% (inactive)
O=C(COc1cccc2c1CCNC2=O)Nc1cccc(C(F)(F)F)c1	29.9% (inactive)
O=C(NC(NNc1ccc([N+](=O)[O-])cc1)(C(F)(F)F)C(F)(F)F)c1ccccc1Cl	34.1% (inactive)
O=[N+]([O-])c1ccc(/C=N/Nc2ccnc3cc(Cl)ccc23)o1	40% (inactive)
CC(=O)COc1ccc2c(-c3cccc([N+](=O)[O-])c3)cc(=O)oc2c1	51.8% (active)
OC[C@@H]1CN(Cc2ccc(-c3ccccc3)cc2)C[C@H](n2cnc3c(NC4CCC4)ncnc32)O1	60.2% (active)
COC(=O)c1ccc(NC(=O)CSc2ccc(-c3ccccn3)nn2)cc1	41.7% (inactive)
COc1ccc(C2=CC(=O)OC3(CCCCC3)O2)cc1	45.4% (active)
Cc1cc(SC#N)cc(C)c1NC(=O)CCl	50.9% (active)
O=C(COc1ccc2c3c(c(=O)oc2c1)CCCC3)NCc1ccccn1	56.7% (active)
Cc1sc2ncnc(NCCc3ccc(S(N)(=O)=O)cc3)c2c1C	54.6% (active)
Cc1ccc(N2CC(C(=O)Nc3nc4ccc(S(C)(=O)=O)cc4s3)CC2=O)cc1C (stereo not drawn)	34.7% (inactive)
Cc1ccc2[nH]c3c(c2c1)CCN1C(=O)OC(C)(C)C31C (stereo not drawn)	49% (active)
CCn1c2ccccc2c2cc(/C=N/n3cnnc3)ccc21	19.8% (inactive)
COc1cccc(COC(=O)C2CC(=O)N(Cc3ccco3)C2)c1OC (stereo not drawn)	31% (inactive)
CS(=O)(=O)N1CCc2cc(-c3csc(NC(=O)Cc4cccs4)n3)ccc21	39.9% (inactive)
CC(=O)C(C(C)=O)c1c(Cl)c(O)c(O)c2c(C(=O)c3ccccc3)coc12	92.8% (active)
CC(Oc1ccc(S(=O)(=O)N2CCCC2)cc1[N+](=O)[O-])C(=O)NC(C)c1ccccc1 (stereo not drawn)	50.8% (active)
O=[N+]([O-])c1cnccc1Nc1ccc(Cl)cc1	60.5% (active)
Cc1cc(=O)oc2cc(OCC(=O)N3CCN(C(=O)C4COc5ccccc5O4)CC3)ccc12 (stereo not drawn)	42.1% (inactive)

Test system: not listed separately
Assay: compounds suppressing VP16-driven luciferase signal – cell-based, luminescence, high throughput, counter-screen for LRH-1 inverse agonist project (AID 651615)
Conditions: Gal4-VP16 luciferase reporter cells, at 3.6 µM, active compounds read high

SMILES	inhibition
CCN(CC)c1nc(-c2ccccn2)nc(-c2ccccc2)c1C#N	13.6% (inactive)
COc1ccc(-c2cc(NC=O)c3ncc(-c4ccc(OC)c(OC)c4)n3c2)c(OC)c1	2.18% (inactive)
CCn1c2ccccc2c2cc(/C=N/n3c(-c4cc(C)[nH]n4)n[nH]c3=S)ccc21	7.75% (inactive)
O=C(N/N=C/c1cc2c3c(c1O)CCCN3CCC2)c1ccccc1O	70.4% (active)
Cc1cc(C)c2c(=O)[nH]c(SCC(=O)Nc3ccc(Br)cc3)nc2n1	-6.94% (inactive)
O=C(Cc1c(F)cccc1Cl)Nc1ccncc1	-7.58% (inactive)
Nc1cccc(OCCCCCOc2cccc(N)c2)c1	-5% (inactive)
O=C1C=C(NCc2ccco2)C2(CCCCC2)O1	10.7% (inactive)
Cc1onc(-c2c(F)cccc2Cl)c1C(=O)Oc1ccccc1	11.2% (inactive)
COC(=O)c1ccc(NC(=O)CSc2nc3ncccc3[nH]2)cc1	-13.4% (inactive)
Oc1[nH]c2ccc(Br)cc2c1N=NC(=S)N1CCOCC1	55.5% (active)
Nc1nc2ccccc2cc1C(=O)NCc1ccc(-c2ccccc2)cc1	55.9% (active)
O=C(Nc1cccc2ccccc12)c1ccc([N+](=O)[O-])o1	-3.59% (inactive)
Cc1onc(-c2ccccc2Cl)c1C(=O)O/N=C(\N)c1ccc([N+](=O)[O-])o1	-5.99% (inactive)
COC(=O)c1ccc(CNC(=O)COC(=O)c2cc(Cl)nc(Cl)c2)cc1	11.2% (inactive)
Cc1cccc(NC(=O)CSc2ccc(-c3ccco3)nn2)c1C	-3.56% (inactive)
CCOc1ccc(CCNC(=O)COC(=O)CCc2cc(OC)c(OC)c(OC)c2)cc1OCC	2.92% (inactive)
O=C(NCCN1C(=O)S/C(=C\c2ccc(OC(F)F)cc2)C1=O)c1cnccn1	14.9% (inactive)
O=C(Nc1ccc2oc(-c3ccccc3F)nc2c1)c1ccc([N+](=O)[O-])o1	-24.7% (inactive)
CCOc1ccc(NC(=O)COC(=O)C2COc3ccccc3O2)cc1 (stereo not drawn)	3.94% (inactive)

SMILES	inhibition
Cc1cc2oc(C(=O)NCc3ccncc3)c(C)c2cc1C	3.82% (inactive)
O=C(COc1cccc2c1CCNC2=O)Nc1cccc(C(F)(F)F)c1	-20.7% (inactive)
O=C(NC(NNc1ccc([N+](=O)[O-])cc1)(C(F)(F)F)C(F)(F)F)c1ccccc1Cl	5.04% (inactive)
O=[N+]([O-])c1ccc(/C=N/Nc2ccnc3cc(Cl)ccc23)o1	-10.5% (inactive)
CC(=O)COc1ccc2c(-c3cccc([N+](=O)[O-])c3)cc(=O)oc2c1	0.45% (inactive)
OC[C@@H]1CN(Cc2ccc(-c3ccccc3)cc2)C[C@H](n2cnc3c(NC4CCC4)ncnc32)O1	56% (active)
COC(=O)c1ccc(NC(=O)CSc2ccc(-c3ccccn3)nn2)cc1	-18% (inactive)
COc1ccc(C2=CC(=O)OC3(CCCCC3)O2)cc1	6.01% (inactive)
Cc1cc(SC#N)cc(C)c1NC(=O)CCl	-31.6% (inactive)
O=C(COc1ccc2c3c(c(=O)oc2c1)CCCC3)NCc1ccccn1	-9.09% (inactive)
Cc1sc2ncnc(NCCc3ccc(S(N)(=O)=O)cc3)c2c1C	50% (active)
Cc1ccc(N2CC(C(=O)Nc3nc4ccc(S(C)(=O)=O)cc4s3)CC2=O)cc1C (stereo not drawn)	-2.05% (inactive)
Cc1ccc2[nH]c3c(c2c1)CCN1C(=O)OC(C)(C)C31C (stereo not drawn)	-1.39% (inactive)
CCn1c2ccccc2c2cc(/C=N/n3cnnc3)ccc21	10.1% (inactive)
COc1cccc(COC(=O)C2CC(=O)N(Cc3ccco3)C2)c1OC (stereo not drawn)	-7.19% (inactive)
CS(=O)(=O)N1CCc2cc(-c3csc(NC(=O)Cc4cccs4)n3)ccc21	42.8% (active)
CC(=O)C(C(C)=O)c1c(Cl)c(O)c(O)c2c(C(=O)c3ccccc3)coc12	90.2% (active)
CC(Oc1ccc(S(=O)(=O)N2CCCC2)cc1[N+](=O)[O-])C(=O)NC(C)c1ccccc1 (stereo not drawn)	1.83% (inactive)
O=[N+]([O-])c1cnccc1Nc1ccc(Cl)cc1	18.9% (inactive)
Cc1cc(=O)oc2cc(OCC(=O)N3CCN(C(=O)C4COc5ccccc5O4)CC3)ccc12 (stereo not drawn)	-11% (inactive)
